Rows were chosen to be rich in hits. Some 3% of all compounds tested hit in one or more screens of this group.
IP6K1 inh: blocks human inositol hexakisphosphate kinase 1 | Q92551 | IP6K1 kinase, ADP-Glo luminescence, 2 h; stronger effect = lower value | activity change, % (series mostly up to about 58 µM) | hit rate 0.81% among 140,000; in the data active means activity change below about -25%; further: on the % scale 0 is the no-effect control and ±100 the full control effect
Target sequence (Q92551 whole entry, looked up): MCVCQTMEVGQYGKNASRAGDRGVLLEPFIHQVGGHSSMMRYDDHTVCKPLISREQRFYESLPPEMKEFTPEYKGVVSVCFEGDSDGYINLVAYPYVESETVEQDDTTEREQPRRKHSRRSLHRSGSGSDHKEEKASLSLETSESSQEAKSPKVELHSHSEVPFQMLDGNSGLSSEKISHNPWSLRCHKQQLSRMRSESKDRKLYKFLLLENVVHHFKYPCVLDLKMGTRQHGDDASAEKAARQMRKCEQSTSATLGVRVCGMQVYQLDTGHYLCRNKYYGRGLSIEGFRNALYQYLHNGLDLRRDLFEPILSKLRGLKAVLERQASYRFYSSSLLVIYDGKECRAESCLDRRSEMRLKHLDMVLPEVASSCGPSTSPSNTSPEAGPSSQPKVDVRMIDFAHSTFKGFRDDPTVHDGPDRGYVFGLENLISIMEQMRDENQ
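ADP-Glo luminescence measures ADP made by human IP6K1 during a 2 h RT reaction with ATP/IP6 (mix at 1.3 mM/130 uM); top library doses 57.5 and 19.1 uM final.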
KDM5B inh: inhibitors of human KDM5B histone demethylase; AID 1347165; KDM5B demethylase, FDH-coupled NADH fluorescence (FDH is formaldehyde dehydrogenase); hit rate 2.6% among 220,000; Potency, µM (doses to about 57.7 µM), usual class: inhibitors; further: potency means the concentration at half of the fitted maximal effect; 0% is about no effect; nearly all actives have a fitted effect of over 70% in size
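Compound dilutions met 200 nM (final) KDM5BΔAP for 10 min at room temperature before substrate addition. The substrate mix held 12.5 µM H3K4me3 with cofactors 25 µM α-ketoglutarate and 50 µM Fe²⁺. NADH signal gain over 30 min defined activity.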
HEK293 viab: cell viability loss counter-screen; HEK-293-SNCA-luc viability, GF-AFC fluorescence, 24 h; Potency, µM (top dose mostly 57.1 µM), for the others: at the highest dose activity change, negative = cytotoxicity, usual class: cytotoxic; hit rate 0.12% among 150,000; AID 1671193;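 further: potency means the concentration at half of the fitted maximal effect; 0% = DMSO-treated cells and -100% = medium-only wells without cells; nearly all actives have a fitted effect of over 30% in size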
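Cytotoxicity counterscreen: after 24 h compound treatment of genome-edited SNCA-luciferase HEK-293 cells, live-cell protease substrate GF-AFC read by fluorescence after 30 min; activity scaled between DMSO (0%) and medium-only (-100%), curves Hill-fitted.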
SNCA expr inhib: reduces expression of the alpha-synuclein gene. HEK-293 SNCA-luciferase knock-in, luminescence, 24 h. Potency, µM (series often up to 57.2 µM), without a hit: at the highest dose activity change, negative = inhibition, usual class: inhibitors. hit rate 0.17% among 140,000;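 further: potency means the concentration at half of the fitted maximal effect; plate controls were DMSO cells for no effect and cell-free wells for full effect; nearly all actives have a fitted effect of over 45% in size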
* hit, by the source's call; i = inactive; ? = inconclusive; . = no result shown; [ ] = dose if it differs, or a comment. Unless noted, the call rests on the fitted dose curve; in most records, active means well fitted curve in the direction sought with a large enough effect; inconclusive means small, poorly fitted or top-dose-only effect, or another doubt; inactive means no such curve, though single readings can be large; an effect the other way counts as inactive or inconclusive.

SMILES	IP6K1 inh	KDM5B inh	HEK293 viab	SNCA expr inhib
O=C(NC[C@H]1O[C@@H](CC(=O)N2CCN(c3ccccn3)CC2)[C@H](O)[C@@H]1O)Nc1cccc(F)c1	-3.9	?	-2.2%	?
C(#CC(c1ccccc1)(c1ccccc1)C1CCCCC1)CN1CCOCC1	.	i	.	.
N#Cc1c2c(c3nncn3c1NCc1ccncc1)CN(Cc1ccccc1)CC2	.	i	.	.
COCc1ccc2c(c1)c(OC(C)(C)C(=O)NC1CCOCC1)nn2Cc1cccnc1	5.3	i	6.6%[87.6 µM]	2.2%[87.6 µM]
Cc1ccc(CN2CCC(CNc3nccc(-c4ccccn4)n3)CC2)o1	-4.8	28.2µM*	-6.3%	7.1%
CCNC(=O)CC1COCCN1C(=O)c1csc(-c2cccs2)n1 (stereo not given)	4.9	22.4µM*	15.0%	-4.2%
COCCN1Cc2ccc(Nc3ccc(OC)cc3)nc2C(C)(C(=O)Nc2ccccc2)C1 (stereo not given)	-9.5	31.6µM*	2.4%	-2.8%
Cn1cc(-c2cnc3[nH]cc(CC(=O)Nc4cccc(F)c4)c3c2)cn1	-16.4	28.2µM*	-20.6%[87.6 µM]	-8.3%[87.6 µM]
COCC(=O)N[C@H]1C[C@H]2C(=O)Nc3ccc(/C=C/c4ccccc4)cc3C(=O)N2C1	-11.8	i	-5.0%[87.6 µM]	24.4%[87.6 µM]
COc1ccc(CC(=O)N[C@@H]2CN(c3ccccn3)C[C@H]2CN(C)C)cc1	0.3	28.2µM*	3.0%	0.2%
COc1cccc(NC(=O)c2cc(-c3ccc(C(F)(F)F)cc3)nc3c2cnn3C)c1	-9.0	.	.	.
CCOc1ccc(NC(=O)N2CCc3c(c4ccccc4n3C)C2)cc1	-4.2	25.1µM*	-1.8%	-8.3%
CC1(COc2cccnc2)COc2ccc(C(=O)NCCc3ccccc3)cc2N1 (stereo not given)	17.0	35.5µM*	-21.8%[87.6 µM]	11.6%[87.6 µM]
O=c1c2c(n(Cc3cccnc3)n1CCc1ccccc1)CN(CC1CC1)CC2	1.3	?	4.4%[87.6 µM]	?
O=C(CCC1CCCO1)NC1CCCCC1 (stereo not given)	.	i	.	.
CN1Cc2cccn2CC1CNC(=O)c1cc(CN2CCOCC2)on1 (stereo not given)	-0.7	17.8µM*	6.5%	24.3%
C#CCNC(=O)c1nn(C)c2nc(-c3ccccc3OC)ccc12	2.0	.	-0.5%[87.6 µM]	18.3%[87.6 µM]
Cc1c(Cl)cccc1NC(=O)NCc1c(-n2cccc2)sc2c1CCCC2	0.9	i	-11.8%	-1.2%
COC(=O)C1=C(N)OC2=C(C(=O)CCC2)C1c1ccc(Cl)cc1Cl (stereo not given)	.	i	.	.
CN(C)c1ccc(-c2ccnc(N[C@H]3CO[C@H]4[C@@H]3OC[C@@H]4NC(=O)NCc3ccccc3)n2)cc1	16.1	28.2µM*	7.0%	9.3%
COC(=O)c1ccc([C@H]2Nc3ccc(S(=O)(=O)Nc4cccc(C)c4)cc3[C@H]3C=CC[C@H]32)cc1	5.7	?	-1.1%	9.8%
Cc1ccccc1N(C)C1CN(Cc2ccc(C(F)(F)F)cc2)C1	-18.9	i	5.9%	-4.7%
O=C(C1CCCN1C(=O)c1ccc(Cl)nc1)N1CCC(N2Cc3ccccc3C2=O)CC1 (stereo not given)	-3.9	.	-6.1%	-5.2%
O=C(NC1CCCCC1)C1CCCN(Cc2cccc(-c3cccs3)c2)C1 (stereo not given)	0.1	.	-13.7%	-21.8%
Cc1noc2c(-c3cccnc3NCCN3CCOCC3)cc(-c3ccccc3)nc12	-15.2	35.5µM*	-4.0%[87.6 µM]	?
SMILES	IP6K1 inh	KDM5B inh	HEK293 viab	SNCA expr inhib
COCCN[C@@H]1C[C@@H]2c3[nH]c4ccccc4c3C[C@@H](C(=O)OC)N2[C@H](c2ccc(F)c(F)c2)C1	-1.5	12.6µM*	-7.6%	2.7%
COCCNC(=O)C1CCCCN1Cc1ccc(-c2ccccc2OC)cc1 (stereo not given)	8.7	.	.	.
CN1Cc2c(cc(N3CCOCC3)nc2-c2ccccc2OC(F)(F)F)C1=O	4.9	35.5µM*	-27.0%[87.6 µM]	8.8%[87.6 µM]
CC(C)(C)c1nc(C(=O)NCCc2ccc(Cl)cc2)n2ccncc12	10.6	79.4µM*	-17.0%	-10.5%
COc1ccc(OC)c2[nH]c(C(=O)NCC(=O)NCC(=O)O)cc12	.	i	.	.
COc1ccc(C(=O)N2CCCN(c3nnc4ccc(Cl)cn34)CC2)cn1	13.2	22.4µM*	-12.4%	22.2%
O=C1CCN(C[C@@H](O)COCc2ccccc2)c2ccsc2CN1Cc1ccccc1	6.3	.	.	.
COc1cc([N+](=O)[O-])cc2cc(C(=O)N3CCN(C45CC6CC(CC(C6)C4)C5)CC3)c(=O)oc12	.	i	.	.
Cc1ccccc1OC(=O)c1nc(SCc2ccccc2F)ncc1Cl	-12.8	i	?	2.8%
Cn1cc(Cl)cc1C(=O)N[C@H](C1CCNCC1)C1CC(O)C1 (stereo not given in full)	-5.2	i	5.6%	24.2%
COc1ccc(CCNC(=O)c2cc(-c3cccc(F)c3)nc3c2cnn3C)cc1	-5.8	.	.	.
O=C(NCc1ccccc1Cl)C1CCCN(Cc2cccc(-c3cccs3)c2)C1 (stereo not given)	10.9	.	.	.
O=C(C1CCCC1)N1CCC2(CC1)CC(c1cccc(C(F)(F)F)c1)=NO2	5.0	.	.	.
CNc1ncccc1C(=O)N[C@H](c1cccs1)C1CC(O)C1 (stereo not given in full)	15.4	28.2µM*	11.4%	2.5%
CN(C)CCNC(=O)c1cccnc1N1CC2CC(C1)[C@H]1CCCC(=O)N1C2 (stereo not given in full)	6.5	?	18.1%	4.4%
O=C(NCC(F)F)C1CCCCN1Cc1ccc(-c2cccs2)cc1 (stereo not given)	-10.4	.	-5.9%[12.5 µM]	43.8%
COc1ncc(-c2ccc3ncn(C4CC4)c(=O)c3n2)cn1	3.3	31.6µM*	-2.6%[87.6 µM]	46.3%[87.6 µM]
CCC(NC(=O)c1cccnc1)C12CC3CC(CC(C3)C1)C2 (stereo not given)	.	i	.	.
CNC(=O)c1cc(-c2cnn(C)c2C)cc2c1OCCN2Cc1cccnc1	-18.2	35.5µM*	?	13.1%[87.6 µM]
COCCNc1cc(-c2noc([C@@H]3CCCN3CC(C)C)n2)ccn1	7.6	31.6µM*	-24.6%[87.6 µM]	6.8%[87.6 µM]
N#Cc1cccc(-c2cn3c(n2)N(C(=O)Cc2ccsc2)CCC3)c1	9.3	31.6µM*	8.2%	12.7%
CN(C)c1cc(=O)c2ccnc(-c3ccc(O)c(F)c3)c2o1	-23.4	?	0.7%[87.6 µM]	56.2%[87.6 µM]
C[C@H](C(=O)N1CCOCC1)C1CC[C@@]2(C)Cc3sc(CS(=O)(=O)C(C)(C)C)nc3[C@@H](C)[C@@H]2[C@H]1O (stereo not given in full)	0.3	i	3.7%	55.0%
CNc1cc(C(=O)N[C@H](c2cccs2)C2CC(O)C2)ccn1 (stereo not given in full)	0.0	28.2µM*	8.4%	34.7%
COc1ccc(CNC(=O)CSc2ncc3c(n2)-c2cc(Cl)ccc2N(Cc2ccccc2)S3(=O)=O)cc1OC	-8.4	i	0.9%	-6.6%
COc1ccc(-c2nccc3c(=O)cc(N4CCN(C)CC4)oc23)cn1	-11.9	31.6µM*	12.1%[87.6 µM]	10.9%[87.6 µM]
COc1ccc(/C=C/c2ccc3c(c2)C(=O)N2CC[C@H](N)[C@H]2C(=O)N3)cc1	-2.8	35.5µM*	-14.1%[87.6 µM]	64.8%[87.6 µM]
O=C(NC1CCC1)c1ccc2nccn2c1	-5.7	?	-1.0%[87.6 µM]	-16.6%[87.6 µM]

Bioassay records from PubChem.
